The text below walks through data of PubChem BioAssay AID720553 (National Center for Advancing Translational Sciences (NCATS), 2013).

About 3,300 (0.97%) of roughly 340,000 compounds were called active. The full list was thinned out, with actives kept by preference. A number with no mark means an inactive call.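 The calls were made as follows: active = maximum activity change below -70%; inconclusive = maximum activity change from -70% to -50%; inactive = maximum activity change above -50%.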
% is scaled to controls: 0 for no effect and ±100 for the full control effect.

The subject of the experiment is Potassium voltage-gated channel subfamily H member 2, brain isoform KCNH2 3.1 (human). As to the kind of experiment: qHTS for Inhibitors of KCHN2 3.1: Mutant qHTS. The settings on record: U2OS KCNH2 3.1, thallium flux FluxOr; active compounds read low. The essentials: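 Channel expression came from 3.1 mutant virus (1.77 x 10^8 /mL) applied to suspended U2OS cells for 4 h. Flux was tracked with FluxOr dye plus Red40 quencher, and kinetic rate constants normalized to controls.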
In the case of `CC1CN(C(=O)CCC(=O)NCCCN2CCC(Cc3ccccc3)CC2)c2cc(Cl)ccc2O1` (stereo unspecified), the activity change was -84.9% (active).

`Cn1c(CNC(=O)c2ccccc2F)nnc1SCc1ccc(F)cc1`: the activity change is 18.4%.

With `Cc1sc2nc(CC(N)=O)[nH]c(=O)c2c1-c1ccccc1`, the activity change is 4%.

As to `O=C(C[C@H]1C[C@@H]2c3cc(NC(=O)C4CCC4)ccc3O[C@@H]2[C@H](CO)O1)NC1CCCCC1`, the activity change was -25.5%.

With `O=C(Nc1ccnn1C1CCN(Cc2cccc(OCCO)c2)CC1)C1CCCC1`, the activity change is 5.49%.

As to `COc1ccccc1NC(=O)C1=C(C)Nc2nc3ccccc3n2C1c1cccs1` (stereo unspecified), the activity change is 1.01%.

`O=C(NCCOc1ccccc1)N1[C@H]2CC[C@@H]1C=C(c1ccc(F)cc1OCc1ccccc1)C2`: the activity change was -21.8%.

As for `O=C(CN1CCN(CC(=O)Nc2ccc3c(c2)OCO3)CC1)Nc1ccc(F)cc1`, the activity change was -109% (active).

As to `CCCCCCn1c(=O)n2n(c1=O)C[C@]1(OC(=O)NCc3ccc(OC)c(OC)c3)CN(S(=O)(=O)c3ccc(C)cc3)C[C@]1(O)C2`, the activity change is -6.76%.

`COc1cc2ccc(C(C)=O)c(O)c2cc1OC`: the activity change was 5.97%.

In the case of `O=[N+]([O-])c1cccc(S(=O)(=O)N2CCCCCC2)c1`, the activity change is -16.9%.

For `COc1cccc(OCC(=O)NCCS(=O)(=O)N2CCN(c3ccccc3)CC2)c1`, the activity change is -1.4%.

For the compound `O=c1[nH]c(CN2CCOCC2)nc2scc(-c3ccccc3)c12`, the activity change was 0.718%.

On to `COc1cccc(CC2(CO)CCCN(CC3=Cc4cc(OC)ccc4OC3)C2)c1` (stereo unspecified), for which the activity change was -14.2%.

In the case of `Cc1cccc(C(=O)NC2CCN(CC(=O)Nc3cccc(Cl)c3)CC2)c1`, the activity change was -1.48%.

Regarding `COc1ccc(N)cc1NC(=O)CN1CCOCC1`, the activity change is 1.24%.

For the compound `O=C(Nc1nonc1-c1ccc(Cl)cc1)c1ccco1`, the activity change is -7.1%.

For `Cc1ccccc1NC(=O)c1cnn(-c2ccccc2)c1NC(=O)c1ccco1`, the activity change was 11.4%.

With `Cc1nc2nc[nH]n2c(=O)c1C/C=C/c1ccccc1`, the activity change was -5.87%.

In the case of `COc1ccc(-c2c(C#N)cnc(C)c2C)c(O)c1OC`, the activity change was 1.89%.

For the compound `CC1=C(C(=O)N2CCOCC2)CC(CC(=O)NCCN2CCOCC2)C(=O)N1CCC1=CCCCC1` (stereo unspecified), the activity change is 16%.

For the compound `CC(C)N(Cc1ccccc1)C(=S)Nc1ccc(OC(F)F)cc1`, the activity change is -14.2%.

On to `CCOC(=O)C(=Cc1ccccc1)C(=O)c1ccccc1`, for which the activity change is -13.1%.

As to `Cc1ccc2[nH]c(=O)c(CN(CC3COCCO3)C(=O)Nc3ccccc3C)cc2c1` (stereo unspecified), the activity change was -106% (active).

On to `C[C@H]1Cn2cnc(C(=O)N[C@H](C)c3ccccc3)c2C(=O)N1`, for which the activity change is -8.17%.

Turning to `CC(C)c1ccc(-c2noc(C3CCCN(S(C)(=O)=O)C3)n2)cc1` (stereo unspecified), the activity change is -21.4%.

As for `COCCCN1C(=O)C(CC(=O)NCc2cccs2)CC(C(=O)N2CCOCC2)=C1C` (stereo unspecified), the activity change is 3.81%.

As for `COc1cc(C(=O)N2CCOC23CCN(Cc2ccccc2)CC3)cc(OC)c1OC`, the activity change is -5.15%.

With `CCOC(=O)c1c(C)[nH]c(C)c1C(=O)COC(=O)/C=C/c1cccc([N+](=O)[O-])c1`, the activity change is -1.51%.

Take `N#Cc1c(NC(=O)CSc2nc3ccccc3c(=O)n2Cc2ccco2)sc2c1CCCC2`: the activity change was -19.1%.

On to `Cc1cc(C)c2nc(N(CCN(C)C)C(=O)/C=C/c3cccs3)sc2c1`, for which the activity change was -103% (active).

With `CCn1c(CSCc2c(Cl)cccc2Cl)n[nH]c1=S`, the activity change was -10.5%.

Turning to `COC(=O)C(Cc1c[nH]c2ccccc12)NC(=O)CCNC(=O)c1ccco1` (stereo unspecified), the activity change is 3.09%.

Turning to `C[C@H]1CN([C@@H](C)CO)C(=O)c2cc(C3=CCCCC3)cnc2O[C@@H]1CN(C)C(=O)Cc1ccccc1`, the activity change was -6.94%.

Take `COc1ccc(S(=O)(=O)N2CCCCC2)cc1C(=O)NC1CCS(=O)(=O)C1` (stereo unspecified): the activity change is 26.3%.

Take `CC1CCCC(NC(=O)COC(=O)c2ccccc2C(=O)N(C)C2CCCCC2)C1C` (stereo unspecified): the activity change was 7.73%.

Regarding `C#CCOCCOCCOCCNc1nc(N2CCN(C(=O)[C@H](Cc3ccc(O)cc3)n3cc(C(N)CC(C)C)nn3)CC2)nc(N2CCN(C(=O)[C@H](CCC(=O)O)n3cc(C(N)[C@H](C)CC)nn3)CC2)n1` (stereo partly specified), the activity change is -84.4% (active).

In the case of `COc1ccc(NC(=O)c2sc3nc(C)nc(N4CCN(c5ccccn5)CC4)c3c2C)c(OC)c1`, the activity change was -30.8%.

Turning to `Cc1ccccc1C(=O)Nc1cccc(-c2nnc(SCC(=O)O)n2C)c1`, the activity change is -82.3% (active).

`O=C(NCc1nnnn1-c1ccc(Cl)cc1)c1ccc([N+](=O)[O-])o1`: the activity change is -3.24%.

Take `NC(=O)Cc1nc2scc(-c3ccc(Cl)cc3)c2c(=O)[nH]1`: the activity change was -145% (active).

Turning to `O=S(=O)(c1cccc(C(F)(F)F)c1)N1c2ccccc2-n2cccc2C1c1cccnc1` (stereo unspecified), the activity change is -17.4%.

As for `O=C(COc1ccc(Br)cc1)OCC(=O)c1ccc[nH]1`, the activity change is -1.12%.

For `CCOC(=O)C1(CCOc2ccccc2)CCN(Cc2cc(OC)cc(OC)c2)CC1`, the activity change is -108% (active).

`CCc1noc(C)c1C(=O)OCC(=O)c1ccc(NC(=O)CC(C)C)cc1`: the activity change is 7.88%.

In the case of `CSc1ncc(C(=O)NCCCc2ccccc2)c(C)n1`, the activity change is 17.9%.

`CN1C(=O)/C(=C\c2ccc(-c3ccccc3)o2)SC1=S`: the activity change is -83.7% (active).

Consider `CC1(c2cccc(N)c2)OCCO1`, for which the activity change was -12.6%.

For `COc1ccc2c(CN3CCN(S(=O)(=O)c4cccs4)CC3)cc(=O)oc2c1`, the activity change was -11.7%.

Consider `Cc1cc(-c2ccc(C)c(S(=O)(=O)Nc3ccc(S(N)(=O)=O)cc3)c2)on1`, for which the activity change is 6.07%.

For `CNS(=O)(=O)c1ccc2c(c1)[nH]c(=S)n2C`, the activity change is 9.63%.

In the case of `COc1ccc2nc(-c3ccccn3)ccc2c1`, the activity change was 6.65%.

Take `CC(C)Oc1ccc(CN2CCC(n3nccc3NC(=O)c3cccnc3)CC2)cc1`: the activity change was -80.6% (active).

`COc1ccc2[nH]c(C)c(CCN(Cc3cccs3)C(=S)Nc3ccccc3OC)c2c1`: the activity change is -8.67%.

On to `N#Cc1cccc(NC(=O)CCC2CCCC2)c1`, for which the activity change is -4.75%.

Consider `Cc1ccc(S(=O)(=O)N2CCOCC2)cc1NC(=O)CSc1nnc(N)s1`, for which the activity change is 1.46%.

Regarding `COc1ccc(C(=O)NCCn2nc(C)cc2C)cc1OC1CCN(C(C)=O)CC1`, the activity change was 12.7%.

For the compound `O=C(Nc1ccc2c(c1)nc1n2CCCCC1)c1cc(S(=O)(=O)N2CCOCC2)ccc1Cl`, the activity change was -83.4% (active).

In the case of `CCN(CC)CCN(C(=O)c1ccc2c(c1)CCCC2)c1nc2c(OC)cccc2s1`, the activity change is -48.3%.

Consider `COc1ccc(/C=C2\SC(=S)N(CCC(=O)N3CCOCC3)C2=O)cc1OC`, for which the activity change is -2.83%.

For the compound `O=C(Nc1sc2c(c1C(=O)O)CCC2)c1ccccc1F`, the activity change was -113% (active).

Regarding `CN(C)/C=C(/C(=O)c1ccc(Cl)cc1)S(=O)(=O)c1ccccc1`, the activity change is 3.05%.

For the compound `O=C1c2cccc3cccc(c23)C(=O)N1CCCCCc1n[nH]c(=S)o1`, the activity change was -159% (active).

In the case of `O=C(COc1ccc2ccc(=O)oc2c1)NCC(O)c1ccccc1` (stereo unspecified), the activity change was -87.9% (active).

On to `Cc1ccc(C(=O)NC(C)C(c2cccs2)N2CCOCC2)cc1C` (stereo unspecified), for which the activity change was 2.91%.

As to `CCN(CC)CCNC(=O)c1ccc(NC(=O)c2cc(-c3ccncc3)nc3ccccc23)cc1`, the activity change is 4.76%.

For the compound `COC(=O)[C@H]1C[C@H](OC(=O)NCc2ccccc2)[C@@]2(O)CN(S(=O)(=O)c3ccc(C)cc3)CC2[C@H]1C(=O)OC` (stereo partly specified), the activity change is 2.28%.

In the case of `CCOc1ccc(-c2nc(N)ncc2-c2ccccc2OC)c(O)c1`, the activity change is -18.2%.

In the case of `Cn1c(SCC(=O)N2CCCc3ccccc32)nc2ccccc2c1=O`, the activity change is -2.54%.

Take `O=C(O)c1c(NC(=O)N2CCCC2)sc2c1CCCC2`: the activity change was -0.215%.

As to `Cc1ccc(C(CNC(=O)Nc2ccccc2)N2CCN(C)CC2)cc1` (stereo unspecified), the activity change is -194% (active).

`CC(=O)c1ccc(OCC(O)CN2CCN(S(=O)(=O)c3cccc(Br)c3)CC2)cc1` (stereo unspecified): the activity change was -4.78%.

Consider `C[C@@H]1CN([C@@H](C)CO)S(=O)(=O)c2ccc(C#Cc3cccc(F)c3)cc2O[C@H]1CN(C)S(=O)(=O)c1cn(C)cn1`, for which the activity change was 7.52%.

Consider `COc1ccc(C(CNC(=O)CSc2ccccc2)N2CCOCC2)cc1` (stereo unspecified), for which the activity change was 1.87%.

Take `C[C@@H]1CN([C@@H](C)CO)C(=O)c2cc(Br)cnc2O[C@H]1CN(C)Cc1ccc(-c2ccccc2)cc1`: the activity change is -85.7% (active).

Take `COCCCNC(=O)COc1cc(C)c(Cl)c(C)c1`: the activity change was 30.5%.

For `CCOC(=O)c1c(NC(=S)SC)sc(C(=O)N2CCc3ccccc3C2)c1C`, the activity change is -4.73%.

As to `O=C(Nc1nncs1)c1ccccc1NS(=O)(=O)c1cccs1`, the activity change is -71.4% (active).

For `COc1ccc([C@H]2N[C@]3(CCCN(Cc4ccco4)C3=O)[C@H]3C(=O)N(C)C(=O)[C@@H]23)cc1`, the activity change is -5.99%.

In the case of `O=C(CSc1nnc(-c2cnccn2)n1Cc1ccco1)c1ccc(Cl)c(Cl)c1`, the activity change was -196% (active).

For `COc1ccc([C@H]2CC(=O)C=C(c3ccc(CO)cc3)C2)cc1`, the activity change is 22.6%.

For the compound `COc1cccc(CNCCc2c[nH]c3ccccc23)c1OCc1ccccc1F`, the activity change is -1.51%.

With `O=C(O)C1=C(C(=O)O)C2CCC1C2`, the activity change is 1.57%.

As for `COc1ccccc1NC(=O)C1=C(C)Nc2ncnn2C1c1ccc(C)o1` (stereo unspecified), the activity change was 0.24%.

For the compound `O=C(NCCN1CCOCC1)/C(=C/c1ccc(F)cc1)NC(=O)c1ccccc1`, the activity change was -9.2%.

On to `COc1cc2[nH]c(=O)n(Cc3ccc(C(=O)NC4CCN(Cc5ccccc5)CC4)cc3)c(=O)c2cc1OC`, for which the activity change was -8.47%.
